In the library only some 6.8% were active in any assay of this set; here they are far more common.
PMK inhibit – inhibitors of Streptococcus pneumoniae phosphomevalonate kinase; purified PMK, PK/LDH-coupled NADH absorbance 340 nm; actives 0.49% (n = 65,000); inhibition, % at 10 µM;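 active = top-ranked compounds by inhibition in the single 10 µM screen, taking a fixed number of the strongest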;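 note: 0% = full reaction with DMSO carrier and 100% = background rate without enzyme reaction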
Autofluor 339 – intrinsic fluorescence of library compounds, ex339/em460 – biochemical, MLSMR library, data from DPM-DC assay, artefact control, profiling panel; compound autofluorescence, ex339/em460 nm, NADH buffer; stronger effect = higher value; 1 = no-compound wells, NADH background; fluorescence fold increase at 10 µM; actives 5.5% (n = 65,000); AID 709;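 active = at 10 µM, mean starting fluorescence two-fold or more over control wells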;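 note: signal is the first read of a kinetic run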
DPM-DC inhibit – blocks S. pneumoniae diphosphomevalonate decarboxylase. purified DPM-DC, PK/LDH coupled NADH fluorescence. calls only at 10 µM. actives 0.49% (n = 65,000). AID 556;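 active = the 320 compounds with the highest percent inhibition in the single-dose primary screen, excluding strongly autofluorescent ones, cut at about 32% in these data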;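 note: kinetic rate of NADH fluorescence loss reporting ADP formed by the decarboxylase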
NADH enzymes – inhibition of NAD/NADH coupling enzymes, library profiling | IC50, µM (top dose mostly 10 µM), for the others: at the top dose inhibition | actives 0.02% (n = 65,000) | AID 774 | coupled PK/LDH NADH assays, four targets;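 active = single-dose screening hits from any of four coupled enzyme assays that gave an IC50 when retested across doses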;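 note: the DPM-DC format reads NADH fluorescence rather than 340 nm absorbance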
Abs 340nm – compounds absorbing at 340 nm; 65,000 tested, under 10 active; compound absorbance at 340 nm, fold over control; fold change at 10 µM;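 active = at 10 µM dose, initial 340 nm absorbance at least 2 fold that of control wells; inactive = change under 2 fold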;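 note: initial absorbance extrapolated from kinetic A340 decline of NADH oxidation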
Spn MK inh – blocks S. pneumoniae mevalonate kinase; purified MK, PK/LDH-coupled NADH absorbance 340 nm; inhibition, % at 10 µM; actives 0.48% (n = 65,000);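 active = ranked among the strongest by inhibition in the single 10 µM screen, a fixed top-ranked set picked for dose follow-up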
An asterisk follows results filed as active; i = inactive; · = no result shown.

SMILES	PMK inhibit	Autofluor 339	DPM-DC inhibit	NADH enzymes	Abs 340nm	Spn MK inh
CCc1cc2c(C)cc(=O)oc2cc1OC(=O)C1CCCN1C(=O)OC(C)(C)C (configuration not stated)	11	4.9*	·	11%	1	10
Cc1ccc(C2CC(c3cccs3)n3nc(N)nc3N2)cc1 (configuration not stated)	9	2.3*	·	5%	1	0
CCOC(=O)Cc1c(C)c2c(C)nn(-c3ccccc3)c2oc1=O	0	2.3*	i	6%	1.1	0
CCCc1cc(=O)oc2c(CN3CCN(C)CC3)c(O)c(Cl)cc12	1	2.3*	·	6%	1.1	10
CN(C)C=Nc1ncc2c3ccccc3n(Cc3ccccc3)c2c1C#N	0	3*	·	3%	1.1	5
N=c1c(C(=O)NCc2ccccc2)cc2c(=O)n3ccccc3nc2n1Cc1ccco1	0	1.9	i	6%	1	0
CCOC(=O)c1[nH]c2ccc(OC)cc2c1NS(=O)(=O)c1ccc(OC)cc1OC	5	1.7	i	3%	1.1	4
Nc1nc(SCC(=O)NCCCN2CCOCC2)nc2sc3c(c12)CCC3	0	1.1	i	0%	1.1	0
CN(C)c1ccc(C2C=C(c3ccc(Cl)cc3OC(F)F)Nc3ncnn32)cc1 (configuration not stated)	8	1.6	i	10%	1	8
CCOCCCNC(=O)C1CCCN1C(=O)NC1CCCCC1 (configuration not stated)	13	1.1	i	7%	0.97	9
CC(C)C1N=C2c3ccccc3N=C(SCC(=O)NCCc3ccc(S(N)(=O)=O)cc3)N2C1=O (configuration not stated)	8	2.4*	i	7%	1	10
COc1ccc(C(=O)CCC(=O)N2CCN(c3ccc(N4CCOCC4)nn3)CC2)cc1	0	2.1*	·	2%	1	4
COc1ccc(NC(=O)NCCCN2CCc3ccccc3C2)cc1	2	1.1	i	4%	0.99	10
CCn1c2ccccc2c2nc3cc(S(=O)(=O)N4CCOCC4)ccc3nc21	11	1.4	i	24%	1.1	31
CC12CCC(=O)N1C(C(=O)O)Cc1c2[nH]c2ccccc12 (configuration not stated)	13	1.1	i	5%	1	2
CCC(C)NC(=O)C1CCN(c2nc(C)cc(C)n2)CC1 (configuration not stated)	19	1.4	i	8%	0.99	0
O=C(Nc1ccc(N2CCN(Cc3ccccc3Cl)CC2)cc1)c1cccnc1	4	1	i	3%	1	6
O=C(CN(C(=O)CNS(=O)(=O)c1ccccc1)c1ccc2c(c1)OCCO2)NCc1ccco1	19	1.1	i	8%	1	6
CC1(C)Cc2nc(N3CCOCC3)c(C#N)cc2CO1	12	3.7*	·	14%	1.1	15
CN(CC(=O)N1CCc2ccccc21)S(=O)(=O)c1cccc2cccnc12	9	1.1	i	5%	1	7
COCCOC(=O)C1=C(C)NC2=C(C(=O)CC(C)(C)C2)C1c1cccnc1 (configuration not stated)	11	3.8*	·	11%	1.1	11
COc1ccc(CNC(=O)c2cc3c(=O)n4ccccc4nc3n(Cc3ccco3)c2=N)cc1	5	1.3	i	2%	0.99	1
COC(=O)c1ccc(C(=O)OC)c(NC(=O)CCC(=O)O)c1	0	2.1*	·	4%	1.1	8
COCCNc1oc(-c2ccc(F)cc2)nc1C#N	5	2.4*	·	3%	1.1	0
CC(=O)Nc1ccccc1-c1nc2ccc(C(=O)N3CCN(c4ccccc4)CC3)cc2[nH]c1=O	0	1.2	i	5%	1	10
C/C(=N\O)C1(C)N(O)C(C)(C)C(c2ccco2)=[N+]1[O-] (configuration not stated)	1	1.1	i	0%	1	0
N#C/C(=C\c1ccc[nH]1)S(=O)(=O)c1ccccc1	1	1.1	i	6%	1.2	12
CCOC(=O)/C(C(C)=O)=C1\OC(=O)c2ccccc21	5	1.1	i	4%	1	8
